Screen size: about 48,000 compounds; about 13,000 (27%) showed an effect of 50% or more. Some of the results follow.
System: Wolbachia pipientis
Experiment: Anti-Wolbachia Cell-Based Screen
Format: functional
Set-up: scale not given: in the data most compounds retested in dose-response had high values
Conditions: 5 µM

Structure (SMILES)	Percent Effect [%]
CCN(Cc1cc(Cl)c(O)c(OC)c1)Cc1nc(COC)no1	-9.296
CCN(C)c1ncnc2c1CCN(Cc1ccoc1)CC2	5.87
COc1ccc(CNC(=O)NCc2cc(C)oc2C)cc1	2.864
CCc1cc(CNC(=O)NCc2ccc(N3CCCCC3)cc2)on1	-23.7
Cc1nc(NC2CCN(S(=O)(=O)c3ccccc3)CC2)[nH]c(=O)c1C	93.81
Cc1nccc(C2CN(C(=O)c3cncnc3)C2)n1	123.7
CSCCC(NC(N)=O)C(=O)NCc1cnn(-c2ccccc2)c1 (centres undefined)	-24.8
Cc1nc(C(C)(C)C)sc1C(=O)NCCn1ccnc1	6.238
Cc1cccc(CN2C(=O)CO[C@@H]3CN(CCO)C[C@H]32)c1.O=C(O)C(F)(F)F	23.75
Cc1ccccc1C(C(=O)N(C)Cc1cnn(C)c1)N(C)C (centres undefined)	-13.96
CCc1nc(CCNC(=O)NC2CCN(C(C)C)C2)sc1C (centres undefined)	-28.06
NC(=O)NC(=O)CN1CCN(CC2CC2)c2ccccc21	-3.453
CC(C)C(c1cccnc1)N(C)C(=O)Cc1ccc(O)cc1 (centres undefined)	-17.69
CC(C)c1n[nH]c(C2CN(CC(=O)N(C)Cc3ccco3)CCO2)n1 (centres undefined)	-2.203
CC(=O)NCC(=O)N1CCOC2(CCCN(c3ccc(C)nn3)C2)C1 (centres undefined)	107.9
O=C(CCCc1cn[nH]c1)N1C[C@@H](CN2CCCCCC2)[C@@H](CO)C1	0.3132
CN1CC(=O)N(c2cccc(F)c2)CC12CCN(Cc1ccccn1)C2 (centres undefined)	2.437
Cc1noc(-c2cnc(NCC3CCCO3)nc2-c2ccco2)c1C (centres undefined)	115.5
Cc1ccccc1C1CN(c2cnn(C)c(=O)c2Cl)CCO1 (centres undefined)	91.27
CCOc1ccc(NCc2cnc(N3CCN(C)CC3)nc2)cn1	-2.404
COCCN1CCC(Cc2cnc(-c3ccccc3C(=O)O)cn2)CC1	103.8
COc1ccc(Cc2cccc(C3CCN(C)CC3)n2)cc1	-4.713
CC(C)S(=O)(=O)c1ccccc1C(=O)NCC1Cc2ccccc2O1 (centres undefined)	-14.53
N#Cc1cccnc1N1CCN(C(=O)CCC(=O)c2cccs2)CC1	2.306
COC[C@@H]1CCC[C@@]12CN(C(=O)N1CCCC1)CCO2	87.5

Structure (SMILES)	Percent Effect [%]
CS(=O)(=O)N1CC2(CCCN2Cc2ccc(Cl)cc2)Cc2ccccc21 (centres undefined)	113.6
Cc1nc(N2CCCCC2)ncc1C(=O)N1CC(C)(C)[C@@](C)(O)C1	13.78
O=C(O)C(F)(F)F.O=C1COC2(COCCN(c3ccccn3)C2)CN1c1cccc(F)c1 (centres undefined)	-5.368
Cn1cc(C[C@H]2[C@H](N3CCOCC3)CCN2C2CCOCC2)cn1.O=C(O)C(F)(F)F.O=C(O)C(F)(F)F	-4.511
CN1CCN(c2ccc(NCc3ccsc3)cn2)CC1	-12.65
CNS(=O)(=O)c1ccc(CNC(=O)Nc2cc(C)on2)s1	-23.04
CCC1CCCCN1C(=O)CCn1cnc2sccc2c1=O (centres undefined)	3.224
Cc1cccc(CN2CCc3cc(C(=O)O)c(N(C)C)nc3CC2)n1.O=C(O)C(F)(F)F.O=C(O)C(F)(F)F	105.7
Cc1ccc(N2CC[C@@H]3[C@@H]2CCN3C(=O)Cc2ccsc2)nn1.O=C(O)C(F)(F)F	97.7
COc1nn(C)cc1C(=O)NCC(OC)c1ccccc1C (centres undefined)	0.6487
O=C(NCCSC1CCCC1)c1c(F)cccc1F	10.15
NC(=O)NC(=O)CCN1CCCN(c2nccs2)CC1	-3.66
CCCc1noc(CCC(=O)N2CCCC2c2noc(C3CC3)n2)n1 (centres undefined)	-5.991
O=S(=O)(c1cccnc1)N1CCCC1COc1ccccc1 (centres undefined)	-14.29
CC(C)Cc1noc(CN(C)c2cc(N(C)C)ncn2)n1	110.5
CN1C(Cn2cccn2)C[C@@H]2CN(C(=O)c3cccc(C#N)c3)CC[C@@H]21.O=C(O)C(F)(F)F.O=C(O)C(F)(F)F (some centres undefined)	118.1
COCCc1ncc(CN2C[C@H](C3CC3)[C@@H](N)C2)cn1	-19.64
CCCc1nnc(NC(=O)N2CCCC2c2ccncc2)s1 (centres undefined)	3.484
Cc1cccc(CN2CCN(c3ncnc4[nH]ccc34)CC2CCO)n1 (centres undefined)	6.168
Cn1ccc(C(=O)N2CCOC(c3ccccc3)C2)cc1=O (centres undefined)	-8.227
Cc1cc(NCCO)nc(N2CCC(Cc3ccccc3)CC2)c1C#N.O=C(O)C(=O)O	-4.494
O=C(c1cccs1)N1CCCn2cnc(COCC3CC3)c2C1	6.591
CC(=O)N1N=C(c2ccco2)OC1C(=O)N(C)CCc1ccccc1 (centres undefined)	108.8
O=C(Cc1cc2c(cc1Cl)OCCO2)N1CC[C@H](CO)[C@H](O)C1	7.536
Cn1nc(C2CCCN2)c2c(C(=O)NC3CC3)cc(C3CC3)nc21 (centres undefined)	135.7

Structure (SMILES)	Percent Effect [%]
COCCN1CC2(CCN(Cc3ccco3)CC2)c2ccccc21	-16.07
Cc1nc2cc(F)cc(C(=O)N3CCN(CCO)CC3)c2nc1C	-10.5
COc1cccc(Cn2ncc(N(C)CCc3ccccc3)cc2=O)c1	-17.12
COc1ccc(C2(CNC(C)c3nnc(C)o3)CCCCC2)cc1 (centres undefined)	-5.469
Cc1cnn(CCNCc2nnc(-c3occc3C)o2)c1	122.9
CCn1nnc2c1C(COC)CN(Cc1cccs1)C2.O=C(O)C(F)(F)F (centres undefined)	-4.503
CCCc1cnc(C)nc1N1CCC2(CC1)CNC(=O)O2	7.463
CCN1C(=O)CC(c2cnn(C)c2)C12CCN(C(=O)c1ccoc1)CC2 (centres undefined)	0.4401
O=C(CN1C[C@H]2C[C@H](OCc3ccccc3)C[C@H]2C1)N1CCOCC1	120.8
COc1cc(CNc2cnn(C)c2)cc2c1OCCO2	-0.1017
CCn1ncc2c1NC(=O)CC2c1cnc(NCc2ccccc2)nc1 (centres undefined)	4.243
COc1ccc(C(=O)N2CCN(C(=O)c3csc(C(C)C)n3)CC2)cc1	-4.051
CC(C)c1cc(C(=O)NCCn2nc3ccccn3c2=O)n[nH]1	7.227
CC(C)Cc1nc(CSCC(=O)N2CCC(C)CC2)no1	4.489
CC(C)CC(NS(C)(=O)=O)C(=O)N(C)Cc1nnc2n1CCC2 (centres undefined)	-5.124
Cc1ccc(N2CCCC(NCc3ccc(C)o3)C2)nn1 (centres undefined)	12.24
O=C(Cn1cc(C2CC2)nn1)NC(c1ccc(Cl)cc1)C1CC1 (centres undefined)	-3.06
CC(=O)NC(C(=O)N(C)Cc1nnc2n1CCC2)C(C)C (centres undefined)	2.941
CSc1nc2cc(C)n(CC(=O)Nc3nccs3)c2c(=O)n1CC(C)C	-4.494
Cc1cccc(CN2C[C@@H]3COC[C@]3(CNC(=O)c3ccsc3)C2)n1.O=C(O)C(F)(F)F.O=C(O)C(F)(F)F	8.722
COCc1cc(O)nc(C2CCCN(Cc3cccc(OC)c3)C2)n1 (centres undefined)	123.8
CNC(=O)[C@@H]1C[C@H](N)CN1Cc1cc2cc(C)cc(C)c2[nH]c1=O	27.32
CCN1CC2(CCN(C(=O)C3CSC(C)(C)C(=O)N3)CC2)CC1=O (centres undefined)	-12.94
Cc1ccc(Cl)c(NC(=O)NC2(C)CCOC2)c1 (centres undefined)	-14.51
CC(C)c1cc(NCc2csc(C(C)C)n2)nc(N)n1	-18.23

Structure (SMILES)	Percent Effect [%]
O=C(C1CCC1)N1CCn2c(COc3ncccn3)nnc2C1	-0.8888
Cc1ccc(-c2cn3c(n2)CO[C@@H](CNCc2nccs2)C3)cc1	-9.469
CN(C)C(=O)COC[C@]12COC[C@H]1CN(C1CCCC1)C2.O=C(O)C(F)(F)F	91.16
CCCNC(=O)Nc1ccc2c(c1)N(S(=O)(=O)CC)CC2	85.58
O=C(CCn1ccc2ccc(F)cc21)/N=c1\[nH]nc(C2CCCO2)s1 (centres undefined)	105.1
COC(=O)N1CCc2ccccc2C1C(=O)NCc1cccs1 (centres undefined)	1.281
Cc1noc(CN2CCC(c3ccnn3CCO)CC2)n1	-5.622
CCN(CCC#N)Cn1ncc2cn(-c3ccccc3)nc2c1=O	15.78
O=C(NCC1CC1)C1CN(C(=O)Cc2cccs2)CC12CCOCC2 (centres undefined)	5.816
COc1cccc(-c2nc(CNCCn3cccn3)cs2)c1	-13.66
Cc1nc(CN2CC(=O)N(C)c3ccccc3C2=O)no1	7.895
CC(C)(C)S(=O)(=O)CCNC(=O)NCCCc1cccc(F)c1	22.42
CC(C)CNC(=O)[C@H]1CCS(=O)(=O)[C@@H]2CN(Cc3cccc(Cl)c3)C[C@H]12.O=C(O)C(F)(F)F	11.74
Cc1cc(CN2C[C@@H]3CN(C(=O)c4cccn4C)CCO[C@@H]3C2)no1.O=C(O)C(F)(F)F	9.61
CC(C)CNC(=O)c1ccc(NC(=O)NC2CC2)cc1Cl	-3.361
O=C(c1ccco1)N1CCOCC2(C1)CN(c1ccoc1)C(=O)CO2 (centres undefined)	100.8
CC(C)C(NC(=O)c1ccc(=O)[nH]c1)c1nnc2n1CCNCC2 (centres undefined)	5.765
COc1cccc(-n2c(C)cc(C(=O)NS(C)(=O)=O)c2C)c1	-4.667
O=C(O)Cn1ccc(=O)c2ccccc21	101.5
CC(=O)N1CCC(C)(c2cc(C(=O)NCC(C)(C)C)nc(C)n2)CC1	109.7
Cc1ccccc1-c1noc(C2CC(C(C)C)=NO2)n1 (centres undefined)	10.38
COCC1CN(C(=O)c2ccnnc2)Cc2ncnn2C1 (centres undefined)	0.09306
CS(=O)(=O)NC[C@]12COC[C@H]1CN(C(=O)c1ncccn1)C2	4.055
CN(Cc1ncc(C(C)(C)C)o1)CC1CCCN1c1cccnn1 (centres undefined)	16.2

From ChEMBL document CHEMBL3988442, “University of Dundee, Small-Polar-MMV Screening Library” (2021)
